# Measured values from PubChem BioAssay (Tox21).
# Records with an inconclusive call do not appear. Entries that show only a call come without a potency. Calls of active or inactive are those of the source. Calls come from the whole dose curve.
# Target: 5-hydroxytryptamine receptor 2A (Homo sapiens) (UniProt P28223)
# Experiment: 5-hydroxytryptamine receptor 2A (HTR2A) small molecule antagonists, cell-based qHTS assay (AID 1963586); note: nearly all actives have a fitted effect of over 45% in size
# Conditions: HTR2A-CHO cells, DOI-induced calcium flux, fluorescence; series mostly up to 61.5 µM
# In short: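 CHO cells stably expressing human HTR2A were plated for 18 h at 37 C, then loaded with calcium dye for 1 h. Compounds were preincubated 5 min at room temperature before DOI (4 nM solution) was added. Kinetic fluorescence was read for 3 min.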
# Chain of 5-hydroxytryptamine receptor 2A (Homo sapiens) (P28223 whole entry, looked up): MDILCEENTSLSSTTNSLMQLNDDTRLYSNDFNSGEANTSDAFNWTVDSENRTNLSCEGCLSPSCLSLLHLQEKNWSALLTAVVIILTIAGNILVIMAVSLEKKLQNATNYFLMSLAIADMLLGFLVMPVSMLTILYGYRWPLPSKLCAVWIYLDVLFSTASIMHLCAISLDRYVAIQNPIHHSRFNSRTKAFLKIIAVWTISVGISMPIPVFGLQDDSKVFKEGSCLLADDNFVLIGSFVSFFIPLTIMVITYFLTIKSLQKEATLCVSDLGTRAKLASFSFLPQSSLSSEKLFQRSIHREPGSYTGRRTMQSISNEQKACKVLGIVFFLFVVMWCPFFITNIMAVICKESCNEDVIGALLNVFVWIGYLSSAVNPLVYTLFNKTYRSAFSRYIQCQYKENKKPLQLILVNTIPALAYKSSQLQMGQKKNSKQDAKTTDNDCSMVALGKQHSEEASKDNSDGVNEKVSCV
row,Structure (SMILES),Potency
1,CC[N+](C)(CC)CCOC(=O)C1c2ccccc2Oc2ccccc21,inactive
2,C/C=C1/C(=O)C[C@H]2[C@@H]3CCC4=CC(=O)CC[C@]4(C)[C@H]3CC[C@]12C,inactive
3,O=C(NN1CCCC1)NS(=O)(=O)c1ccc(Cl)cc1,inactive
4,CCCNCCC,inactive
5,O=C1CC[C@@H](C(=O)O)N1,inactive
6,C1C2OC2C2C1C1CC2C2OC12 (centres undefined),inactive
7,Cc1ccc(C#N)cc1,inactive
8,CC[C@@]1(c2ccccc2)NC(=O)N(C)C1=O,inactive
9,CC[C@H]1O[C@]2(CC[C@@H]1C)C[C@@H]1C[C@@H](C/C=C(\C)C[C@@H](C)/C=C/C=C3\CO[C@@H]4[C@H](O)C(C)=C[C@@H](C(=O)O1)[C@]34O)O2,inactive
10,O=CNc1ccccc1,inactive
11,FC(F)(Cl)C(F)(Cl)Cl,inactive
12,CCN(C(=O)N(CC)c1ccccc1)c1ccccc1,inactive
13,CCCCCC/C=C/C=O,inactive
14,CCCCCCCCCCO[C@@H]1O[C@H](CO)[C@@H](O)[C@H](O)[C@H]1O,inactive
15,CC(C)COC(=O)CCCCC(=O)OCC(C)C,inactive
16,CCOc1ccc(NC(=O)CC(C)=O)cc1,inactive
17,CCOC(=O)CC(=O)c1ccccc1,inactive
18,NCCCC(N)(C(=O)O)C(F)F (centres undefined),inactive
19,Cc1ccccc1Br,inactive
20,CCCCCCCCS(=O)(=O)O,inactive
21,CCOC(=O)[C@@](C)(N)Cc1ccc(O)c(O)c1,inactive
22,CC1(C)SC(C)(C)SC(C)(C)S1,inactive
23,NCCCCCCNCCCCCCN,inactive
24,CCN(CC)CCNC(C(=O)OCCC(C)C)c1ccccc1 (centres undefined),inactive
